In PubChem BioAssay (Tox21):
Several values for one entry are separate records, joined by “and”; a condition that tells them apart may be missing. Equal values may be shown once. The source holds several records for some structures; these can differ, active in one and inactive in another. Activity calls are given as the source filed them. Entries that show only a call come without a potency. Unless noted, calls follow the shape of the dose curve; as a rule, active = well fitted curve in the direction sought with a large enough effect in the repeat runs; inconclusive = weak or mixed curves; inactive = no such curve, though single readings can be large; an effect the other way counts as inactive or inconclusive.

Columns and labels:
[1] = qHTS assay for identifying genotoxic compounds that show differential cytotoxicity against isogenic chicken DT40 cell lines with known DNA damage response pathways - wild type cell line (AID 743012); also: nearly all actives have a fitted effect of over 60% in size; also: potency is read from the fitted curve at half-maximal effect
How it was run: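 Quantitative HTS on parental DT40 cells: 40 h compound treatment at 37 C/5% CO2, with viability then determined by CellTiter-Glo luminescence. Values serve as the DNA repair-proficient reference for differential cytotoxicity.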

[2] = qHTS assay for identifying genotoxic compounds that show differential cytotoxicity against isogenic chicken DT40 cell lines with known DNA damage response pathways - Rev3 mutant cell line (AID 743014); also: nearly all actives have a fitted effect of over 55% in size; also: potency is read from the fitted curve at half-maximal effect
[3] = qHTS assay to identify small molecule antagonists of the androgen receptor (AR) signaling pathway - cell viability counter screen (AID 743033; also: nearly all actives have a fitted effect of over 45% in size; also: potency is read from the fitted curve at half-maximal effect)
[4] = qHTS assay to identify small molecule antagonists of the androgen receptor (AR) signaling pathway using the MDA cell line - cell viability counter screen (AID 743041; also: nearly all actives have a fitted effect of over 45% in size; also: potency is read from the fitted curve at half-maximal effect)
How it was run: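 Same-well cytotoxicity was assessed by CellTiter-Fluor in MDA-kb2 AR-luc cells after 16 h of compound treatment under R1881 agonism.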

[5] = qHTS assay to identify small molecule antagonists of the thyroid receptor (TR) signaling pathway - cell viability counter screen (AID 743064); also: nearly all actives have a fitted effect of over 50% in size; also: potency is read from the fitted curve at half-maximal effect
How it was run: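 GH3.TRE-Luc rat pituitary cells carrying a TRE-luciferase reporter were treated with compound plus 1 nM T3 (final) for 23.5 h at 37 °C. Viability was then read in the same wells by CellTiter-Fluor fluorescence after a further 30 min.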

[6] = qHTS assay to identify small molecule antagonists of the thyroid receptor (TR) signaling pathway (AID 743065); also: nearly all actives have a fitted effect of over 55% in size; also: potency is read from the fitted curve at half-maximal effect
How it was run: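 GH3.TRE-Luc rat pituitary cells (two TREs driving luciferase) were dosed with compound, then stimulated with 1 nM T3 (final) for 23.5 h at 37 C. ONE-Glo luminescence was the read-out, with CellTiter-Fluor fluorescence as the cytotoxicity counter-screen.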

[7] = tested on: thyroid hormone receptor (rat, GH3 cells); experiment: qHTS assay to identify small molecule agonists of the thyroid receptor (TR) signaling pathway (AID 743066; calls by dose curve)
[8] = molecular target: Estrogen receptor (Homo sapiens) (UniProt P03372); experiment: qHTS assay to identify small molecule antagonists of the estrogen receptor alpha (ER-alpha) signaling pathway (AID 743069; active = well fitted curve in the direction sought with a large enough effect in the signal ratio in the repeat runs, not every such curve was filed as active; inconclusive = weak or mixed curves, or effect the other way; inactive = no such curve, though single readings can be large or run the other way; the % refers to the signal ratio; also: potency is read from the fitted curve at half-maximal effect)
How it was run: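 Reporter cells (ER-alpha-bla, HEK293 background) are conditioned overnight in stripped-serum medium (2% charcoal-stripped FBS). Compound and 17beta-estradiol exposure runs 18 hr at 37C, 5% CO2.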

[9] = qHTS assay to identify small molecule antagonists of the estrogen receptor alpha (ER-alpha) signaling pathway - cell viability counter screen (AID 743074; calls by dose curve;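 also: HEK293 cells carrying ER-alpha-UAS-bla reporter stimulated with 17beta-estradiol; nearly all actives have a fitted effect of over 45% in size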)
[10] = molecular target: Estrogen receptor (Homo sapiens) (UniProt P03372); experiment: qHTS assay to identify small molecule agonists of the estrogen receptor alpha (ER-alpha) signaling pathway (AID 743075; calls by dose curve;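 also: HEK293 GripTite cells with ER-alpha and UAS-driven beta-lactamase reporter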; also: potency is read from the fitted curve at half-maximal effect)
[11] = molecular target: Estrogen receptor (Homo sapiens) (UniProt P03372); experiment: qHTS assay to identify small molecule agonists of the estrogen receptor alpha (ER-alpha) signaling pathway using the BG1 cell line (AID 743079); also: nearly all actives have a fitted effect of over 20% in size; also: potency is read from the fitted curve at half-maximal effect
[12] = qHTS assay to identify small molecule antagonists of the estrogen receptor alpha (ER-alpha) signaling pathway using the BG1 cell line (AID 743080; calls by dose curve;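 also: BG1 cells stimulated with 17beta-estradiol alongside compound; nearly all actives have a fitted effect of over 25% in size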; also: potency is read from the fitted curve at half-maximal effect)
How it was run: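 Quantitative HTS on the Tox21 10K library: BG1 cells with endogenous ER-alpha and ERE-luciferase reporter, 17beta-estradiol stimulation, 21.5 h compound exposure, luminescence endpoint with parallel fluorescence cytotoxicity counter-read.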

[13] = qHTS assay to identify small molecule antagonists of the estrogen receptor alpha (ER-alpha) signaling pathway using the BG1 cell line - cell viability counter screen (AID 743081);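 also: compound given together with 17beta-estradiol as the ER stimulus; nearly all actives have a fitted effect of over 45% in size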; also: potency is read from the fitted curve at half-maximal effect
Aromatase (Homo sapiens) = Aromatase (Homo sapiens) (UniProt P11511); experiment: qHTS assay to identify aromatase inhibitors (AID 743083); also: nearly all actives have a fitted effect of over 55% in size; also: potency is read from the fitted curve at half-maximal effect
[14] = qHTS assay for identifying genotoxic compounds that show differential cytotoxicity against isogenic chicken DT40 cell lines with known DNA damage response pathways - Rad54/Ku70 mutant cell line (AID 743015); also: nearly all actives have a fitted effect of over 60% in size; also: potency is read from the fitted curve at half-maximal effect
[15] = molecular target: Androgen receptor (Homo sapiens) (UniProt P10275); experiment: qHTS assay to identify small molecule antagonists of the androgen receptor (AR) signaling pathway using the MDA cell line (AID 743042; also: nearly all actives have a fitted effect of over 55% in size)
How it was run: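 MDA-kb2 breast carcinoma cells carrying MMTV-luciferase (AR/GR responsive) were co-treated with compounds and the agonist R1881 for 16 h at 37C. Inhibition read as ONE-Glo luminescence; CellTiter-Fluor fluorescence measured in parallel for cytotoxicity.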

Sequence of Estrogen receptor (Homo sapiens) (P03372 whole entry, looked up): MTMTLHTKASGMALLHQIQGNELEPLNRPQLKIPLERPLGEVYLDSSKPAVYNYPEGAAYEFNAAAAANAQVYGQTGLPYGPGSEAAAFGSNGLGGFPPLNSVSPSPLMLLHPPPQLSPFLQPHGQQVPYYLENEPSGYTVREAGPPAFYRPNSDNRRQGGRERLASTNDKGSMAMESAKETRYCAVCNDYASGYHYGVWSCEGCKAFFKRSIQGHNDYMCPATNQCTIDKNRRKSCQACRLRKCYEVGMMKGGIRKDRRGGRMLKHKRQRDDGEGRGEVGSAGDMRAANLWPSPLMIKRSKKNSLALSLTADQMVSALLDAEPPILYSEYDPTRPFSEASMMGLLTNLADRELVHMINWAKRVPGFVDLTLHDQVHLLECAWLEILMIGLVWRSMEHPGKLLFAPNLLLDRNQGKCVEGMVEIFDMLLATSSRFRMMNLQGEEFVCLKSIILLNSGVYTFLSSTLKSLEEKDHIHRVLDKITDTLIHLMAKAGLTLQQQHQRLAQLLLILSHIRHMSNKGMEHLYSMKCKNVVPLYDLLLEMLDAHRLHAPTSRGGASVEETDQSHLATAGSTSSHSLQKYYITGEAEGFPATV
Sequence of Aromatase (Homo sapiens) (P11511 whole entry, looked up): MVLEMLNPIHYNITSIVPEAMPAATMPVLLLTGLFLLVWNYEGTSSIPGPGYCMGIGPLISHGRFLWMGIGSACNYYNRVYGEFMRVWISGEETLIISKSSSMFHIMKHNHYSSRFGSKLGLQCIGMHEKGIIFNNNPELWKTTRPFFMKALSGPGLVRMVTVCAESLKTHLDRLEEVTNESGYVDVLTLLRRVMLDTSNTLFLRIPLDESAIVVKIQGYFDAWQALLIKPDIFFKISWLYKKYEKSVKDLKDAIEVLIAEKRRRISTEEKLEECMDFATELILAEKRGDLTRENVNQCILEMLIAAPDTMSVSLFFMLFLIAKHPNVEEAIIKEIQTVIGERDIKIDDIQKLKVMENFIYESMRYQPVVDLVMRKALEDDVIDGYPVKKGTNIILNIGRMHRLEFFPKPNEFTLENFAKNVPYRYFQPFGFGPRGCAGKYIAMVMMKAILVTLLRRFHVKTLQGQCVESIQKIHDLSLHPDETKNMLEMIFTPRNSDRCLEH
Sequence of Androgen receptor (Homo sapiens) (P10275 whole entry, looked up): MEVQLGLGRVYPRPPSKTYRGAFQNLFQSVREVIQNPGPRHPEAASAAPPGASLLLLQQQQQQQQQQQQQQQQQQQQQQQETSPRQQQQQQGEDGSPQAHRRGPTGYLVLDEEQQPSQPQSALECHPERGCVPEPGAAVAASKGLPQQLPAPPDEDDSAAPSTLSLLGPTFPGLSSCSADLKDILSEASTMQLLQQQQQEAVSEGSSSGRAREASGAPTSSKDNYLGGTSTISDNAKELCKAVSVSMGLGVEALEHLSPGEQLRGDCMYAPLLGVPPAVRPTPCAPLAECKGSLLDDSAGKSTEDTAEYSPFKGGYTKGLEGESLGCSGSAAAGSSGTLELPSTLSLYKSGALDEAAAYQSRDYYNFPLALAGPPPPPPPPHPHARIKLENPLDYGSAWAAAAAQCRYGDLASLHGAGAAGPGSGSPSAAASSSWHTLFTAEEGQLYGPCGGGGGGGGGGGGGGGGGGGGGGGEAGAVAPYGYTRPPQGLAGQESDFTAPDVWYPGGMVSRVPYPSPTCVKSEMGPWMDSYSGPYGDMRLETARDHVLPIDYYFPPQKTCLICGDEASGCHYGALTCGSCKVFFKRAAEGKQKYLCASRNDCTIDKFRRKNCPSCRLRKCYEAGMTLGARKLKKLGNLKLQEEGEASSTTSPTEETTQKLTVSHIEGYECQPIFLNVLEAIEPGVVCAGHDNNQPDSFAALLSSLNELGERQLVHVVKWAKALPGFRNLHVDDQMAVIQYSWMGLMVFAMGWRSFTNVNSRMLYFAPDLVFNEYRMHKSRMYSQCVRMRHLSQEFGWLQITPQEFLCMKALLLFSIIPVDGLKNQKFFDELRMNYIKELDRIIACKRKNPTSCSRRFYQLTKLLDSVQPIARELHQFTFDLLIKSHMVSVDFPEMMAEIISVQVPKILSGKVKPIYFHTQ

## O=[N+]([O-])c1cccc2ccccc12
[1]
  Potency: inactive
[2]
  Potency: inactive
[3]
  Potency: inactive
[4]
  Potency: inactive
[5]
  Potency: inactive
[6]
  Potency: inactive
[7]
  Potency: inactive
[8]
  Potency: inactive
[9]
  Potency: inactive
[10]
  Potency: inactive
[11]
  Potency: inactive
[12]
  Potency: inactive
[13]
  Potency: inactive
Aromatase (Homo sapiens)
  Potency: inactive

## CCC(C)(c1ccc(O)cc1)c1ccc(O)cc1
[1]
  Potency: 27.3 µM (active)
[2]
  Potency: 61.1 µM (active) and 34.4 µM (active)
[14]
  Potency: 30.6 µM (active)
[3]
  Potency: inactive
[4]
  Potency: inactive
[6]
  Potency: 61.1 µM (active)
[7]
  Potency: inactive
[8]
  Potency: 616 nM [inconclusive] (active) and 309 nM [inconclusive] (active)
[9]
  Potency: inactive
[10]
  Potency: 195 nM [inconclusive] (active) and 1.95 µM [inconclusive] (active)
[11]
  Potency: 243 nM (active) and 273 nM (active)
[12]
  Potency: inactive
[13]
  Potency: inactive
Aromatase (Homo sapiens)
  Potency: 61.1 µM (active) and inactive

## C[C@]12CCC(=O)C[C@@H]1CC[C@@H]1[C@@H]2CC[C@]2(C)[C@@H](O)CC[C@@H]12
[1]
  Potency: 26.6 µM (active) and inactive
[3]
  Potency: inactive
[4]
  Potency: inactive
[6]
  Potency: 48 µM (active)
[7]
  Potency: inactive
[9]
  Potency: inactive
[13]
  Potency: inactive
Aromatase (Homo sapiens)
  Potency: inactive

## c1ccc(N=Nc2ccccc2)cc1
[1]
  Potency: inactive
[2]
  Potency: inactive
[14]
  Potency: inactive
[3]
  Potency: inactive
[4]
  Potency: inactive
[5]
  Potency: inactive
[6]
  Potency: inactive
[7]
  Potency: inactive
[9]
  Potency: inactive
[13]
  Potency: inactive
Aromatase (Homo sapiens)
  Potency: inactive

## Nc1ccc(-c2ccccc2)cc1
[1]
  Potency: inactive and 54.5 µM (active)
[2]
  Potency: inactive and 54.5 µM (active)
[14]
  Potency: inactive and 30.6 µM (active)
[3]
  Potency: inactive
[4]
  Potency: inactive
[5]
  Potency: inactive
[6]
  Potency: inactive
[7]
  Potency: inactive
[8]
  Potency: inactive
[9]
  Potency: inactive
[10]
  Potency: inactive
[11]
  Potency: 25 nM (active) and 10.9 µM (active)
[13]
  Potency: inactive
Aromatase (Homo sapiens)
  Potency: inactive

## Cc1ccc2c(c1N)C(=O)c1ccccc1C2=O
[1]
  Potency: inactive
[2]
  Potency: inactive
[14]
  Potency: 24.1 µM (active) and 30.6 µM (active)
[3]
  Potency: inactive
[4]
  Potency: inactive
[5]
  Potency: 67.8 µM (active)
[6]
  Potency: inactive
[7]
  Potency: inactive
[8]
  Potency: inactive
[9]
  Potency: inactive
[10]
  Potency: 389 nM [inconclusive] (active)
[11]
  Potency: 3.03 µM (active) and 4.33 µM (active)
[13]
  Potency: 30.3 µM (active) and 27.3 µM (active)
Aromatase (Homo sapiens)
  Potency: inactive

## C#CCOS(=O)OC1CCCCC1Oc1ccc(C(C)(C)C)cc1 (centres undefined)
[1]
  Potency: 6.12 µM (active) and 2.73 µM (active)
[2]
  Potency: 3.86 µM (active) and 2.17 µM (active)
[3]
  Potency: 174 nM (active) and 1.74 µM (active)
[4]
  Potency: 4.33 µM (active)
[6]
  Potency: 4.33 µM (active)
[7]
  Potency: inactive
[10]
  Potency: inactive and 2.75 µM [inconclusive] (active)
[12]
  Potency: 9.7 µM (active)
[13]
  Potency: 27.3 µM (active)
Aromatase (Homo sapiens)
  Potency: 15.4 µM (active) and 6.86 µM (active)

## Nc1ccc(-c2ccc(N)c(N)c2)cc1N
[1]
  Potency: 60.9 µM (active) and 9.69 µM (active)
[2]
  Potency: 60.9 µM (active) and 12.2 µM (active)
[14]
  Potency: 68.4 µM (active) and 12.2 µM (active)
[3]
  Potency: inactive
[9]
  Potency: inactive
[13]
  Potency: inactive
Aromatase (Homo sapiens)
  Potency: 6.09 µM (active) and inactive

## CCOC(=O)C(C)OC(=O)c1cc(Oc2ccc(C(F)(F)F)cc2Cl)ccc1[N+](=O)[O-] (centres undefined)
[1]
  Potency: 24.3 µM (active)
[2]
  Potency: 27.3 µM (active)
[14]
  Potency: 21.7 µM (active)
[3]
  Potency: inactive
[4]
  Potency: inactive
[5]
  Potency: inactive
[7]
  Potency: inactive
[9]
  Potency: inactive
[10]
  Potency: inactive
[12]
  Potency: 48.3 µM (active)
[13]
  Potency: inactive
Aromatase (Homo sapiens)
  Potency: inactive

## Nc1ccc(Cl)cc1N
[14]
  Potency: 42.3 µM (active)
[4]
  Potency: inactive
[15]
  Potency: inactive
[5]
  Potency: 42 µM (active)
[6]
  Potency: 24.3 µM (active)
[7]
  Potency: inactive
[9]
  Potency: inactive
[13]
  Potency: inactive
Aromatase (Homo sapiens)
  Potency: inactive

## Oc1c(Cl)c(Cl)c(Cl)c(Cl)c1Cl
[2]
  Potency: inactive
[3]
  Potency: 21.4 µM (active)
[4]
  Potency: inactive
[6]
  Potency: 8.46 µM (active) and 27.2 µM (active)
[7]
  Potency: inactive
[8]
  Potency: 8.54 µM [inconclusive] (active)
[10]
  Potency: inactive
[12]
  Potency: 59.9 µM (active) and 27.2 µM (active)
[13]
  Potency: inactive
Aromatase (Homo sapiens)
  Potency: inactive

## CN(C)c1ccc(C(=O)c2ccc(N(C)C)cc2)cc1
[1]
  Potency: 1.52 µM (active) and 1.37 µM (active)
[2]
  Potency: 762 nM (active) and 969 nM (active)
[3]
  Potency: inactive
[4]
  Potency: inactive
[6]
  Potency: 5.39 µM (active) and 1.09 µM (active)
[7]
  Potency: inactive
[9]
  Potency: inactive
[13]
  Potency: inactive
Aromatase (Homo sapiens)
  Potency: inactive

## N#CCCCl
[1]
  Potency: inactive
[2]
  Potency: inactive
[3]
  Potency: inactive
[4]
  Potency: inactive
[5]
  Potency: inactive
[6]
  Potency: inactive
[7]
  Potency: inactive
[9]
  Potency: inactive
[13]
  Potency: inactive

## O=c1oc2ccccc2c(O)c1C(CC(O)c1ccc(-c2ccc(Br)cc2)cc1)c1ccccc1 (centres undefined)
[1]
  Potency: inactive
[2]
  Potency: inactive
[3]
  Potency: inactive
[4]
  Potency: inactive
[6]
  Potency: 29.8 µM (active) and 57.9 µM (active)
[7]
  Potency: inactive
[9]
  Potency: inactive
[10]
  Potency: inactive
[11]
  Potency: inactive
[12]
  Potency: inactive
[13]
  Potency: inactive
Aromatase (Homo sapiens)
  Potency: inactive

## C=CCc1ccc2c(c1)OCO2
[1]
  Potency: inactive
[2]
  Potency: inactive
[14]
  Potency: inactive
[3]
  Potency: inactive
[4]
  Potency: inactive
[5]
  Potency: inactive
[6]
  Potency: inactive
[7]
  Potency: inactive
[9]
  Potency: inactive
[13]
  Potency: inactive
Aromatase (Homo sapiens)
  Potency: inactive
